# Values without a mark were called inactive. Records with an inconclusive call do not appear. Where a call stands in place of a potency, no number is given. Activity calls are given as the source filed them. Calls come from the whole dose curve; as a rule, active = well fitted curve in the direction sought with a large enough effect; inconclusive = small, poorly fitted or top-dose-only effect, or another doubt; inactive = no such curve, though single readings can be large; an effect the other way counts as inactive or inconclusive.
# Legend:
# [1] = Cellular Toxicity (caspase-3) Mesangial (AID 660); conditions: mesangial cells, normalized: DMSO 0%, 100 µM tamoxifen 100%; at 91.7 µM (top of the series);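 note: combined caspase 3 and 7 activity read by Caspase-Glo luminescence; cells exposed to compound for 16 h before the caspase read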
# Outline: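 Caspase 3/7 activation measured by Caspase-Glo 3/7 luminescence (20 min, room temperature) following 16 h exposure of mesangial cells (1000/well); AC50 from Hill-equation fit, normalized to DMSO and 100 uM tamoxifen.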
# [2] = Cellular Toxicity (caspase-3) SK-N-SH (AID 661)
# Outline: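 Caspase 3/7 activation was read by luminogenic substrate cleavage after 16 hour treatment of SK-N-SH cells. Signal was scaled between DMSO and 10 uM staurosporine, and concentration-response data were fitted with the Hill equation for AC50.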
# [3] = Cellular Toxicity (caspase-3) H-4-II-E (AID 663); conditions: H-4-II-E rat hepatoma, scaled: DMSO 0%, 100 µM tamoxifen 100%; at 92.2 µM (top of the series);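 note: cells exposed to compound for 16 hr before readout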
# Outline: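 Caspase 3/7 activation measured in H-4-II-E cells in complete culture medium after 16 hr treatment at 37 °C, using luciferase-coupled substrate readout; AC50 values come from Hill-equation fits of normalized concentration-response data.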
# [4] = Cellular Toxicity (caspase-3) Hek293 (AID 664); conditions: HEK293 caspase-3 activation, DMSO = 0%, 100 µM tamoxifen = 100%; at 92.2 µM (top of the series);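 note: cells exposed to compound for 16 h at 37 °C before readout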
# Outline: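 Concentration-response qHTS: caspase 3/7 activation measured by luminescent aminoluciferin substrate cleavage after 16 h compound exposure of Hek 293 cells. AC50 from Hill equation, with DMSO as basal and 100 uM tamoxifen as 100%.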
# [5] = Cellular Toxicity (caspase-3) N2a (AID 665);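 note: compound exposure lasted 16 h at 37 °C before readout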
# Outline: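 Caspase-3/7 activation measured as luminescence from Caspase-Glo reagent (1 h, room temperature) after 16 h compound exposure of mouse N2a cells. AC50 values from Hill-equation concentration-response, scaled between DMSO and 10 uM staurosporine.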
# [6] = Cellular Toxicity (caspase-3) NIH 3T3 (AID 666);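 note: caspase signal read after 16 h compound exposure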
# Outline: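 Caspase-Glo 3/7 luminescence reported caspase activation in 1000 NIH 3T3 cells/well after 16 h compound exposure at 37 C. DMSO set basal and 100 uM tamoxifen set 100% stimulation; concentration-response modeled with the Hill equation for AC50.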
# [7] = Cellular Toxicity (caspase-3) Renal Proximal Tubule (AID 667); conditions: Potency: caspase-3 activation;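 note: cells exposed to compound for 16 hours at 37 °C before detection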
# Outline: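 In qHTS format, rat primary proximal tubule cells seeded at 1000 per well are exposed to compounds for 16 hours at 37 °C. An increase in Caspase-Glo 3/7 luminescence indicates caspase activation.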
# [8] = biological target: Cytochrome P450 3A4 (Homo sapiens) (UniProt P08684); test: qHTS Assay for Inhibitors and Substrates of Cytochrome P450 3A4 (AID 884); note: nearly all actives have a fitted effect of over 50% in size; note: potency is the fitted concentration of half-maximal effect
# Chain of Cytochrome P450 3A4 (Homo sapiens) (P08684 whole entry, looked up): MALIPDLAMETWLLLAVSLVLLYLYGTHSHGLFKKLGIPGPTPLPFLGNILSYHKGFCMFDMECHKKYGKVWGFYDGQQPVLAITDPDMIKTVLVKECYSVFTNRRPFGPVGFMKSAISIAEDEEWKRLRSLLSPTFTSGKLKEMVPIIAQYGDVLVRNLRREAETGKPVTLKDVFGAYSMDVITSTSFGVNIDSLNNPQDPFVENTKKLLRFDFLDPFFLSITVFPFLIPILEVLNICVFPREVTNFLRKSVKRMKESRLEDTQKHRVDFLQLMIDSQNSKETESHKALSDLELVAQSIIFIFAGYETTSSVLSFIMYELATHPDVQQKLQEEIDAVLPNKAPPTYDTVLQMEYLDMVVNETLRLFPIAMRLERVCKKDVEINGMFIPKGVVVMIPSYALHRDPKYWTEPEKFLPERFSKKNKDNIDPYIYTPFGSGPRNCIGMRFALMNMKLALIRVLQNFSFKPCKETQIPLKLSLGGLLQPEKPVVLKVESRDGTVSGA
# Outline: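 Luminescent readout of luciferin produced by CYP3A4 (20 nM) dealkylation of Luciferin-PPXE, 25 uM (its KM). NADPH-driven reaction ran 60 min at RT after 10 min compound preincubation; data scaled to 57 uM ketoconazole as 100% inhibition.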
# [9] = Cell Viability - LYMP2-001 (AID 921);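 note: cells exposed to compound for 24 h at 37 °C; nearly all actives have a fitted effect of over 70% in size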
# Outline: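 qHTS, 1536-well; lymphoblastoid cells, 24 hr compound, 37 C; ATP by CellTiter-Glo, 30 min RT; luminescence; Hill-fit AC50.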
# [10] = biological target: Cytochrome P450 3A4 (Homo sapiens) (UniProt P08684); test: qHTS Assay for Activators of Cytochrome P450 3A4 (AID 885); note: nearly all actives have a fitted effect of over 65% in size
# Outline: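 Using 20nM recombinant human CYP3A4 in potassium phosphate (200mM), substrate Luciferin-PPXE at 25uM, luminescent luciferin detection followed a 60-min RT NADPH reaction; data scaled to 57 uM ketoconazole.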
Compound,caspase-3 activation [1],outcome [2],caspase-3 activation [3],caspase-3 activation [4],outcome [5],outcome [6],Potency [7],Potency [8],Potency [9],outcome [10]
C/C(C=O)=C/c1ccccc1,-0.174%,inactive,-1.36%,0.188%,inactive,inactive,inactive,inactive,–,–
CCOC(C)(C)C,-0.979%,inactive,-0.707%,1.78%,inactive,inactive,inactive,inactive,inactive,–
O=Nc1ccc(NO)cc1,0.317%,inactive,1.96%,11.4%,inactive,inactive,inactive,–,–,–
O=P(O)(OCc1ccccc1)OCc1ccccc1,-0.354%,inactive,1.06%,-1.18%,inactive,inactive,inactive,inactive,inactive,–
Nc1cccc(O)c1,0.168%,inactive,-0.484%,1.1%,inactive,inactive,inactive,inactive,inactive,–
C[C@@H]1CC2(OC[C@]3(C)O[C@H]23)O[C@H]2C[C@@]3(C)[C@@H]4CC[C@H]5C(C)(C)C(O[C@@H]6OC[C@@H](O)[C@H](O)[C@H]6O)CC[C@@]56C[C@@]46CC[C@]3(C)[C@@H]12 (stereo not given in full),2.15%,inactive,2.6%,3.04%,inactive,inactive,inactive,inactive,inactive,–
c1ccc(Nc2ccccc2)cc1,-0.717%,inactive,0.361%,-0.415%,inactive,inactive,inactive,inactive,inactive,–
Cc1cc(C)cc(O)c1,-0.0828%,inactive,-0.413%,0.338%,inactive,inactive,inactive,inactive,inactive,–
CC(C)(C)OC=O,1.35%,inactive,0.183%,-1.63%,inactive,inactive,inactive,inactive,–,–
NC(=O)CCCCC(N)=O,-0.354%,inactive,0.202%,-0.72%,inactive,inactive,inactive,inactive,inactive,–
C=Cc1ccccn1,2.96%,inactive,1.92%,3.43%,inactive,inactive,inactive,inactive,inactive,–
C/C=C(/C)C#N,-0.503%,inactive,0.589%,0.51%,inactive,inactive,inactive,inactive,inactive,–
O=C1NC(=O)c2cc([N+](=O)[O-])ccc21,-0.781%,inactive,-0.832%,-0.133%,inactive,inactive,inactive,15.8 µM (active),inactive,inactive
Cc1ccc(C)cc1,-0.809%,inactive,1.14%,-2.53%,inactive,inactive,inactive,inactive,inactive,–
CC(C)C(C)C,0.762%,inactive,-0.199%,-1.39%,inactive,inactive,inactive,inactive,inactive,–
Clc1cc(Cl)cc(Cl)c1,-0.669%,inactive,0.838%,0.505%,inactive,inactive,inactive,inactive,inactive,–
Cc1ccc(CO)cc1,-1.48%,inactive,0.0936%,0.73%,inactive,inactive,inactive,inactive,inactive,–
O=Cc1ccccc1Cl,-0.514%,inactive,2.39%,2.31%,inactive,inactive,inactive,inactive,–,–
O=[N+]([O-])c1ccc(CCO)cc1,-1.2%,inactive,0.267%,-3.11%,inactive,inactive,inactive,inactive,–,–
Cc1cc(C(=O)O)ccc1[N+](=O)[O-],0.159%,inactive,-0.927%,1.07%,inactive,inactive,inactive,inactive,inactive,–
O=C1OC(=O)c2c(Br)c(Br)c(Br)c(Br)c21,0.186%,inactive,0.557%,1.35%,inactive,inactive,inactive,inactive,–,–
COc1ccccc1[N+](=O)[O-],-1.05%,inactive,0.0394%,-0.651%,inactive,inactive,inactive,inactive,inactive,–
CC(C)(O)CCC(C)(C)O,-1.06%,inactive,0.513%,5.12%,inactive,inactive,inactive,inactive,inactive,–
CN(C)CCCCl,-0.558%,inactive,0.431%,-0.527%,inactive,inactive,inactive,inactive,inactive,–
